A collection of fitness landscapes (doi:10.1126/science.1257360)
In all, about 140,000 sequences were measured (“enrichment ratio after two sorts for PhoP signalling”: median about 0, highest 2% from about 11 on). Many of the other results were omitted from the sample, so the highest values are more common in it than they were.

B1: PhoQ; a variant is named by its letters at X, in order, P23837 (parent)
chain: MKKLLRLFFPLSLRVRFLLATAAVVLVLSLAYGMVALIGYSVSFDKTTFRLLRGESNLFYTLAKWENNKLHVELPENIDKQSPTMTLIYDENGQLLWAQRDVPWLMKMIQPDWLKSNGFHEIEADVNDTSLLLSGDHSIQQQLQEVREDDDDAEMTHSVAVNVYPATSRMPKLTIVVVDTIPVELKSSYMVWSWFIYVLSANLLLVIPLLWVAAWWSLRPIEALAKEVRELEEHNRELLNPATTRELTSLVRNLNRLLKSERERYDKYRTTLTDLTHSLKTPLXXLQXXLRSLRSEKMSVSDAEPVMLEQISRISQQIGYYLHRASMRGGTLLSRELHPVAPLLDNLTSALNKVYQRKGVNISLDISPEISFVGEQNDFVEVMGNVLDNACKYCLEFVEISARQTDEHLYIVVEDDGPGIPLSKREVIFDRGQRVDTLRPGQGVGLAVAREITEQYEGKIVAGESMLGGARMEVIFGRQHSAPKDE

Variants of: B1
Assay: enrichment ratio after two sorts for PhoP signalling (ratio (wild type AVST 3.29)); higher = more functional
Conditions: with PhoP (E. coli)

Variant	enrichment ratio
STDK	≤ 0.25
AAVN	≤ 0.25
KDFG	≤ 0.25
TECV	22.2
QECV	8.7
NECW	≤ 0.25
TECW	37.6
MECW	≤ 0.25
TPKM	≤ 0.25
LMLV	≤ 0.25
GRQP	≤ 0.25
VYMI	≤ 0.25
FEMI	13
FEMW	≤ 0.25
FEMD	≤ 0.25
YTMI	6.21
FTMI	13.1
VCMI	17.6
KCMI	≤ 0.25
NSMI	2.19
FCMS	≤ 0.25
FTPA	0.426
FCMI	33.7
PKDI	≤ 0.25
LYLD	≤ 0.25
HNKV	≤ 0.25

Variant	enrichment ratio
VKIK	≤ 0.25
ALCW	6.49
YKFA	≤ 0.25
VGHR	≤ 0.25
HQYF	≤ 0.25
GETD	≤ 0.25
FEVV	11.9
NEVV	≤ 0.25
GEVV	17.2
FCVV	≤ 0.25
SLVV	1.38
TEVV	12.9
GGVV	≤ 0.25
SEVV	13.1
SQVV	8.77
MAVV	≤ 0.25
MEVV	2.27
NFKG	≤ 0.25
QAIA	≤ 0.25
STGI	4.79
KYGI	≤ 0.25
SRGI	≤ 0.25
SNFP	≤ 0.25
SCGI	12.6
SNGI	12.1
FMGW	≤ 0.25

Variant	enrichment ratio
HQYK	≤ 0.25
SCLT	13.3
SCLN	11.7
SCAT	16.1
SCVA	4.93
SCLS	9.62
SCIT	1.21
SCNT	≤ 0.25
SWLN	≤ 0.25
SCDT	≤ 0.25
SCLA	11.8
SCVT	1.01
SCVN	11.1
PRNP	≤ 0.25
AWLY	≤ 0.25
SHFY	≤ 0.25
VDWL	≤ 0.25
MMEY	≤ 0.25
SQTE	26.5
TQQK	≤ 0.25
FQTE	≤ 0.25
TQTE	26.4
KSTE	≤ 0.25
EQTE	≤ 0.25
YTEA	≤ 0.25
PPGL	≤ 0.25

Variant	enrichment ratio
AGLC	12.4
YALC	3.77
VYLC	≤ 0.25
VFLC	≤ 0.25
VGLC	16.6
NALC	≤ 0.25
GGLC	4.03
TGLC	10
AALC	13.9
NNPM	≤ 0.25
QKWG	≤ 0.25
ASFD	≤ 0.25
KIHF	≤ 0.25
NGVA	≤ 0.25
KLRA	≤ 0.25
SFAC	≤ 0.25
QKAC	≤ 0.25
MKAC	≤ 0.25
MMAC	3.29
SLAC	2.46
DMAC	≤ 0.25
SEAC	19.8
YWAC	≤ 0.25
MEAC	37.3
STAC	4.33
NEAC	15.1

Variant	enrichment ratio
QEAC	16
NIYV	≤ 0.25
IRLQ	≤ 0.25
HPHQ	≤ 0.25
QISV	≤ 0.25
SDLF	≤ 0.25
TCEE	≤ 0.25
MKWH	≤ 0.25
QAWW	≤ 0.25
QCDG	≤ 0.25
YQQR	≤ 0.25
KAAC	≤ 0.25
KSAC	≤ 0.25
VEAC	0.99
TEAC	25.6
NQAC	≤ 0.25
SQAC	13.4
SSAC	11.3
EQAC	≤ 0.25
FSAC	≤ 0.25
PWYS	≤ 0.25
WGDA	≤ 0.25
NQIK	≤ 0.25
TQHF	16.2
TQQF	33.4
TQMS	4.53

Variant	enrichment ratio
DWSM	≤ 0.25
RNSM	≤ 0.25
TQSF	7.45
TQHI	3.97
LAQF	≤ 0.25
TQSM	23.3
TQHP	≤ 0.25
TQHQ	13.8
TQTD	≤ 0.25
NYQY	≤ 0.25
NTGP	≤ 0.25
YRMS	≤ 0.25
FSKE	≤ 0.25
MTHL	7.87
PNLT	≤ 0.25
TPTL	≤ 0.25
SMDI	≤ 0.25
REVG	≤ 0.25
WQFM	≤ 0.25
PAAY	≤ 0.25
ENTT	≤ 0.25
GKMH	≤ 0.25
KCNH	≤ 0.25
